In PubChem BioAssay AID602438 (Sanford-Burnham Center for Chemical Genomics, 2012):
“And” between values parts separate entries of the source, which are not always exact repeats. Identical values can stand only once. The whole screen tested about 360,000 compounds, of which about 3,100 (0.86%) were called active. The sample holds actives, similar compounds and a random draw of the others, so the mix is not that of the screen. Values without a mark were called inactive.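 How the source made its calls: active means inhibition or corrected inhibition above about 18%, plus a signal ratio from 0.5 to 1.5 (limit read from the data, passing the limit was not always enough); inactive means the rest.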

Target: Neuropilin-1 (Homo sapiens) (UniProt O14786)
Sequence (O14786 whole entry, looked up): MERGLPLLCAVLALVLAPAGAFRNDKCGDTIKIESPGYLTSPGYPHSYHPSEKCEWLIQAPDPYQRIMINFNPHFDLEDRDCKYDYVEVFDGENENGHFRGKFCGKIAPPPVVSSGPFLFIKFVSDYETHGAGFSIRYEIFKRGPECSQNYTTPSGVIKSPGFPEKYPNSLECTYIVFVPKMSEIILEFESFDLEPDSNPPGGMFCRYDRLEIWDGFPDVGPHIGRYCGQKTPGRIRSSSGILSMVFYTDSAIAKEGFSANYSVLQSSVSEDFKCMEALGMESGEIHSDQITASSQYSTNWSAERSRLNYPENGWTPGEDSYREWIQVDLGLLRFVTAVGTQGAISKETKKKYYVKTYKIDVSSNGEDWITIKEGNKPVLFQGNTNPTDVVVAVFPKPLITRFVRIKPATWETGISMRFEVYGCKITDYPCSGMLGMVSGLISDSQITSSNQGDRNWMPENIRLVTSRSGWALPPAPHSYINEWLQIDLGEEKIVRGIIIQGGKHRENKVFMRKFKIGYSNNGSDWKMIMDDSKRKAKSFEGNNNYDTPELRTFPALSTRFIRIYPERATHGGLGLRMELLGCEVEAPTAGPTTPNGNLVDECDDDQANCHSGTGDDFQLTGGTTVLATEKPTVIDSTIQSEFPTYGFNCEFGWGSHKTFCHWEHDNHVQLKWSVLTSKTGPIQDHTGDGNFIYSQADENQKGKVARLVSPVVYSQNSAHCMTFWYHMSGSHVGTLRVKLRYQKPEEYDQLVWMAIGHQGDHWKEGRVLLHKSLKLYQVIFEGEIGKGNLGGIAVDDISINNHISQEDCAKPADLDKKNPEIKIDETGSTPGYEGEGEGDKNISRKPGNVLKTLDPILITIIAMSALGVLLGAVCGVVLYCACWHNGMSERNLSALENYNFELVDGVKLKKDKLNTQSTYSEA
Experiment: NRP-1/CendR peptide interaction modulators – biochemical, fluorescence polarization, uHTS, primary screen (AID 602438)
Settings: FAM-RPARPAR peptide binding to NRP-1, fluorescence polarization; at 25 µM; stronger effect = higher value

Question: For `CCOC(=O)C1=C(N)N2C(=O)C(C)SC2=C(C(=O)OCC)C1c1cc(OC)c(OC)c(OC)c1` (centres undefined), which inhibition is on record?
Answer: 6.5%

Question: How did the inhibition turn out when `CCOC(=O)CCC(NC(=O)c1ccc(CNc2nc3cc(C(F)(F)F)ccc3nc2C(=O)OCC)cc1)C(=O)OCC` (centres undefined) was run?
Answer: -1.5%

Question: `O=C(COc1ccc(/C=N/NS(=O)(=O)c2ccccc2)cc1)NCCc1ccccc1` was tested. Which inhibition did it give?
Answer: 31.8% (active)

Question: With `CC(C)Cc1nc(Nc2ccc(S(=O)(=O)N3CCCC3)cc2)c2nnn(Cc3ccccc3)c2n1` as the compound, how does the inhibition read?
Answer: -9.8%

Question: For `Cc1ccc(S(=O)(=O)NC2(C(F)(F)F)NC(=O)N(CCc3ccccc3)C2=O)cc1` (centres undefined), which inhibition is on record?
Answer: 11.7%

Question: How did the inhibition turn out when `CCCCn1nnnc1C(c1cc2ccccc2o1)N(C)Cc1ccc(Cl)c(Cl)c1` (centres undefined) was run?
Answer: 26.3% (active)

Question: Which inhibition does the source give for `CCOCCn1[nH]c2ccccc2c1=O` here?
Answer: 8.9%

Question: `CC1(C)CC(=O)CC2(C1)NCC(c1ccccc1Cl)c1c2[nH]c2ccccc12` (centres undefined) was tested. Which inhibition did it give?
Answer: -3.3%

Question: Which inhibition does the source give for `CC1=C(C(N)=O)C(c2ccc(F)cc2)n2nc(CCCO)nc2N1` (centres undefined) here?
Answer: 6.8%

Question: How did the inhibition turn out when `CCC(NC(=O)c1cc(COc2ccc(F)c(F)c2)on1)c1ccncc1` (centres undefined) was run?
Answer: 1.4%

Question: How did the inhibition turn out when `COc1ccccc1N1CCN(C(=O)c2cc(=O)c3cc(C)cc(C)c3o2)CC1` was run?
Answer: 14.6%

Question: How did the inhibition turn out when `CCCN(CC1CC1)C(=O)COC(=O)c1ccc(C)cc1O` was run?
Answer: -9.9%

Question: How did the inhibition turn out when `CN(C)CCOC(=O)C(c1ccccc1)C1(O)CCCC1` (centres undefined) was run?
Answer: 5.3%

Question: How did the inhibition turn out when `CCOC(=O)c1c(C)nn(-c2ncccc2NC(=O)CCC(=O)O)c1C` was run?
Answer: 21.7%

Question: With `Cc1cc(C(=O)NNC(=O)CCC2CCCCC2)c(C)o1` as the compound, how does the inhibition read?
Answer: 3.2%

Question: How did the inhibition turn out when `Cn1c(N)c(C(=O)COC(=O)/C=C/c2cccc(C(F)(F)F)c2)c(=O)n(C)c1=O` was run?
Answer: 4.9%

Question: How did the inhibition turn out when `COc1c(O)ccc2c1CN1CCc3cc4c(cc3C1C2)OCO4` (centres undefined) was run?
Answer: 30% (active)

Question: `C[C@H](CO)N1C[C@H](C)[C@@H](CN(C)C(=O)c2cnccn2)Oc2ncc(Br)cc2C1=O` was tested. Which inhibition did it give?
Answer: 2.9%

Question: For `CC(=O)Nc1cccc(NC(=O)CSc2nccn2Cc2ccc(F)cc2)c1`, which inhibition is on record?
Answer: 0.6%

Question: For `Cc1ccc(CNS(=O)(=O)c2ccc3c(c2)N(C)CCO3)cc1`, which inhibition is on record?
Answer: -8.8%

Question: How did the inhibition turn out when `CN(C)C(CNC(=O)c1cc(Br)c(Br)s1)c1ccco1` (centres undefined) was run?
Answer: -4.5%

Question: With `O=C1OC[C@@H]2CCCN2C(=O)[C@H](CC(=O)N(CCO)Cc2ccccc2)C/C=C\CC[C@@H]1Cc1ccc(F)cc1` as the compound, how does the inhibition read?
Answer: 4.4%

Question: `Cc1nn(CCCC(=O)NCc2ccccc2Cl)c(=O)c2nccn12` was tested. Which inhibition did it give?
Answer: 3.3%

Question: `CCc1cc2c(=O)c(-c3nc4ccccc4n3C)c(CCCC(=O)O)oc2cc1OC(=O)C(C)(C)C` was tested. Which inhibition did it give?
Answer: 3.6%

Question: With `CC1CC1C(=O)OCC(=O)Nc1cccc(F)c1` (centres undefined) as the compound, how does the inhibition read?
Answer: 5.8%

Question: With `Cc1nn2cc(-c3ccc(Cl)cc3)cnc2c1Br` as the compound, how does the inhibition read?
Answer: 4%

Question: How did the inhibition turn out when `COc1ccc(Nc2nc(-c3cccnc3)nc3ccccc23)cn1` was run?
Answer: 55.4% (active)

Question: Which inhibition does the source give for `CCN(CC(=O)Nc1cc(Cl)ccc1C)C(=O)Cn1c(=O)cnc2ccccc21` here?
Answer: 9%

Question: `O=C(c1ccc(N2CCOCC2)c([N+](=O)[O-])c1)N1CCN(S(=O)(=O)c2cccs2)CC1` was tested. Which inhibition did it give?
Answer: -14%

Question: Which inhibition does the source give for `COc1cc(C2C(C(=O)c3sc(C)nc3C)=C(O)C(=O)N2CCN(C)C)cc(OC)c1OC` (centres undefined) here?
Answer: 0.6%

Question: Which inhibition does the source give for `COCC1CCN(C(=O)CCc2nnc(C3(c4ccc(Cl)cc4)CCC3)o2)C1` (centres undefined) here?
Answer: 11.4%

Question: For `O=C(COC(=O)c1ccc(S(=O)(=O)Nc2ccccc2)cc1)NCC1CCCO1` (centres undefined), which inhibition is on record?
Answer: 9.7%

Question: Which inhibition does the source give for `Cc1ccc(CC2CC(=O)N(c3ccc4c(c3)OCCO4)C2=O)cc1` (centres undefined) here?
Answer: 4.8%

Question: Which inhibition does the source give for `Cc1nc(N2CCCC2C(=O)O)c2oc3ccccc3c2n1` (centres undefined) here?
Answer: 29.6% (active)

Question: Which inhibition does the source give for `O=C(CCNC(=O)C1CCN(S(=O)(=O)c2ccccc2)CC1)NC1CC1` here?
Answer: -0.4%

Question: For `COc1cc(/C=C/c2ccc(/C=C/c3cc(OC)c(OC)c(OC)c3)cc2)cc(OC)c1OC`, which inhibition is on record?
Answer: 20.5% (active)

Question: For `Cc1noc(C)c1CSCC(=O)Nc1ccc(Br)cc1Cl`, which inhibition is on record?
Answer: 12.2%

Question: For `CCOC(=O)c1cccnc1NC(=O)c1ccncc1`, which inhibition is on record?
Answer: -9.5%

Question: With `CCOC(=O)N1CCN(C(=O)CNC(=O)Cc2ccc(Cl)cc2)CC1` as the compound, how does the inhibition read?
Answer: 24.6% (active)

Question: `Cc1ccc(CN(CC(=O)NC2CCCCC2)C(=O)c2csnn2)cc1` was tested. Which inhibition did it give?
Answer: 24.5% (active)

Question: How did the inhibition turn out when `COc1ccc(C(=O)N2CC3(C)CC2CC(C)(C)C3)cc1OC` (centres undefined) was run?
Answer: 33.3% (active)

Question: How did the inhibition turn out when `CCN(C(=O)COC(=O)c1ccccc1O)c1cccc2ccccc12` was run?
Answer: 6.5%

Question: With `O=C(/C=C/Nc1ccccc1)c1cnc(-c2ccccc2)s1` as the compound, how does the inhibition read?
Answer: 5.7%

Question: Which inhibition does the source give for `O=C(NC(=O)c1ccccc1N1CCCCC1)Nc1ccc(Br)cc1` here?
Answer: 5.9%

Question: `COC(=O)c1c(CCl)noc1C(=O)NC(C)C` was tested. Which inhibition did it give?
Answer: 28.8% (active)

Question: With `CCOCCCn1c(SCC(=O)Nc2cc(OC)ccc2OC)nc2ccccc2c1=O` as the compound, how does the inhibition read?
Answer: 6.3%

Question: With `O=C(O)C1CCCN1c1nc(Cl)ccc1[N+](=O)[O-]` (centres undefined) as the compound, how does the inhibition read?
Answer: -0.9%

Question: `OC(CNC1CCCC1)COc1ccc(F)cc1` (centres undefined) was tested. Which inhibition did it give?
Answer: -0.8%

Question: How did the inhibition turn out when `CCCc1nnc(NC(=O)CCC(=O)NC2CC2)s1` was run?
Answer: -3.9%

Question: `COc1ccc(OC)c(S(=O)(=O)Nc2ccccc2F)c1` was tested. Which inhibition did it give?
Answer: -3.6%

Question: How did the inhibition turn out when `COc1ccc(S(=O)(=O)NC(C)C(=O)NCc2ccncc2)cc1Cl` (centres undefined) was run?
Answer: 22.5% (active)

Question: With `COCn1c(C(O)c2ccccc2)cc2ccccc21` (centres undefined) as the compound, how does the inhibition read?
Answer: 8.1%

Question: With `CCOC(=O)C1=CC[C@@H](c2ccncc2)N(S(=O)(=O)c2ccc(C)cc2)C1` as the compound, how does the inhibition read?
Answer: 13.9%

Question: Which inhibition does the source give for `C[C@@H]1CC[C@]2(O[C@@H](CCO)C[C@H](O)[C@H]2O)O1` here?
Answer: -18.9%

Question: Which inhibition does the source give for `CCCCC1=CC2=CC(=O)C(C)(OC(=O)CC)C(=O)C2=CN1CCCOC(C)C` (centres undefined) here?
Answer: 29.4% (active)

Question: For `Cc1cccc(C)c1NC(=O)C(c1cccc(F)c1)N1CCN(C)CC1` (centres undefined), which inhibition is on record?
Answer: 1.1%

Question: Which inhibition does the source give for `CC(C)Oc1ccc(CC(=O)NNC(=S)Nc2ccc(Br)cc2)cc1` here?
Answer: 1.7%

Question: For `CN(C)c1ccc(Nc2c3c4c(cccc4n(C)c2=O)C(=O)c2ccccc2-3)cc1`, which inhibition is on record?
Answer: 28.9% (active)

Question: For `O=C(c1ccc(N2CCCC2=O)cc1)N1CCN(c2ccc(C(F)(F)F)cc2[N+](=O)[O-])CC1`, which inhibition is on record?
Answer: -0.8%

Question: `Cc1cc(/C=N/NC(=O)CC2(C)OCCO2)c(C)n1-c1ccc(Cl)c(Cl)c1` was tested. Which inhibition did it give?
Answer: -7.8%

Question: Which inhibition does the source give for `CCN(CCCCOC(=O)c1ccc(OC)c(OC)c1)C(C)Cc1ccc(OC)cc1` (centres undefined) here?
Answer: -0.7%

Question: How did the inhibition turn out when `Cc1cc(S(=O)(=O)c2cc3ccc(O)c(C)c3oc2=O)ccc1F` was run?
Answer: 6%

Question: `COc1cc2c(cc1O)C(SC)=NC(C)(C)C2` was tested. Which inhibition did it give?
Answer: 9%

Question: For `O=C(O)c1ccccc1OCc1ccccc1Cl`, which inhibition is on record?
Answer: 5.3%

Question: Which inhibition does the source give for `Cc1nc2ccc(C(=O)N(C)CC3CCCN(CCc4ccc(Cl)cc4)C3)cc2[nH]1` (centres undefined) here?
Answer: 8.8%

Question: Which inhibition does the source give for `COc1ccccc1C(=O)COC(=O)CNS(=O)(=O)c1ccc(NC(C)=O)cc1` here?
Answer: 5.5%

Question: Which inhibition does the source give for `COc1ccc(NS(=O)(=O)c2ccc(C)c(C(=O)NCC(c3cccs3)N3CCOCC3)c2)cc1` (centres undefined) here?
Answer: 6.2%

Question: With `N#CCN(C(=O)COC(=O)C1CC2CCCC(C1)C2=O)c1ccccc1` (centres undefined) as the compound, how does the inhibition read?
Answer: -17.5%

Question: For `CCOC(=O)CSc1ccccn1`, which inhibition is on record?
Answer: 2.8%

Question: How did the inhibition turn out when `CCOC(=O)c1ccc2[nH]c3c(c2c1)CCCC3NC=O` (centres undefined) was run?
Answer: -0.5%

Question: `COC(=O)Cc1nc2c(N)nc(N)nc2[nH]c1=O` was tested. Which inhibition did it give?
Answer: 26.3% (active)

Question: How did the inhibition turn out when `CCN(CC)P(=O)(C(NC(=O)OC)C(F)(F)C(F)(F)C(F)(F)C(F)F)N(CC)CC` (centres undefined) was run?
Answer: 0.3%

Question: Which inhibition does the source give for `COc1cccc(-n2cc3c(c2-c2ccccc2)c(=O)n(C)c(=O)n3C)c1` here?
Answer: -0.7%

Question: `Cc1cc(=O)oc2c(C)c(OCC(=O)NCCN3CCOCC3)ccc12` was tested. Which inhibition did it give?
Answer: 25.8% (active)

Question: With `Cc1cccc(N(C(=O)c2ccc(CN3CCOCC3)o2)C(C(=O)NC2CCCCC2)c2ccc(F)cc2)c1` (centres undefined) as the compound, how does the inhibition read?
Answer: -7.1%

Question: With `O=C(O)c1ccccc1N=N/C(=N/Nc1cc(S(=O)(=O)O)ccc1O)c1ccccc1` as the compound, how does the inhibition read?
Answer: 41.5% (active)

Question: How did the inhibition turn out when `Cc1ccn2c(c1)nc(=O)c1cc(S(=O)(=O)N3CCC(C)CC3)ccc12` was run?
Answer: -3.9%

Question: For `CC(NCCO)C(=O)C12CC3CC(CC(C3)C1)C2` (centres undefined), which inhibition is on record?
Answer: 6.1%

Question: How did the inhibition turn out when `O=C(CCNC(=O)c1ccccc1Cl)NN=Cc1ccco1` was run?
Answer: 10.2%

Question: Which inhibition does the source give for `Cc1ccc(-c2nc(C)sc2CC(=O)OCC(=O)Nc2c(F)cccc2F)cc1` here?
Answer: 24.9% (active)

Question: Which inhibition does the source give for `COC(=O)CCCC1=CC2=CC(=O)C(C)(OC(=O)c3cccs3)C(=O)C2=CN1c1cccc(C#N)c1` (centres undefined) here?
Answer: -18.7%

Question: Which inhibition does the source give for `CCOC(=O)C1=CCC(c2ccc(F)cc2)N(S(=O)(=O)c2ccc(C)cc2)C1` (centres undefined) here?
Answer: 19.9% (active)

Question: With `O=C(NC1CCCC1)C(NS(=O)(=O)c1ccc(Br)s1)c1ccccc1` (centres undefined) as the compound, how does the inhibition read?
Answer: -3%

Question: Which inhibition does the source give for `COc1ccc(CN2CCCC(N3CCc4ccccc4C3)C2)c(O)c1` (centres undefined) here?
Answer: 5%

Question: `Cc1cc(C(=O)Nc2ccc(C)c(S(=O)(=O)N3CCOCC3)c2)c2ccccc2n1` was tested. Which inhibition did it give?
Answer: -3.5%

Question: With `CCOC(=O)N1CCN(C(=O)C(C)NC(=O)c2ccco2)CC1` (centres undefined) as the compound, how does the inhibition read?
Answer: 5.9%

Question: `c1ccc(CCC2=NCCn3cccc32)cc1` was tested. Which inhibition did it give?
Answer: -28.1% and -1.3%

Question: With `CN(C)CCCNC(=O)c1cc(C(=O)Cc2ccc(Cl)cc2)c[nH]1` as the compound, how does the inhibition read?
Answer: 3.7%

Question: How did the inhibition turn out when `COc1ccc(Cl)cc1-c1cc(C(=O)Nc2cc(OC)c(OC)c(OC)c2)[nH]n1` was run?
Answer: 5.6%
